The results in this text go back to PubChem BioAssay AID652115 (Broad Institute, 2013).

Structures are written as SMILES. The campaign covered roughly 330,000 compounds. About 3,800 (1.2%) were called active. No stated cut-off is given here; in the data, active means inhibition above about 15%; inconclusive means no clear call, values can overlap the other calls; inactive means below that. Many of the other results were omitted from the sample, so actives are more common in it than they were.

For the assay, the target named is NAD-dependent protein deacylase sirtuin-5, mitochondrial (Homo sapiens) (UniProt Q9NXA8). The experiment in a line: SIRT5 desuccinylase inhibitors, primary screen, biochemical, fluorescence imaging, single point, set 5 (AID 652115). To be noted: Purified SirT5, succinyl-peptide AMC, trypsin-coupled fluorescence; at 15 µM; active compounds read high.
NAD-dependent protein deacylase sirtuin-5, mitochondrial (Homo sapiens), sequence (Q9NXA8 whole entry, looked up): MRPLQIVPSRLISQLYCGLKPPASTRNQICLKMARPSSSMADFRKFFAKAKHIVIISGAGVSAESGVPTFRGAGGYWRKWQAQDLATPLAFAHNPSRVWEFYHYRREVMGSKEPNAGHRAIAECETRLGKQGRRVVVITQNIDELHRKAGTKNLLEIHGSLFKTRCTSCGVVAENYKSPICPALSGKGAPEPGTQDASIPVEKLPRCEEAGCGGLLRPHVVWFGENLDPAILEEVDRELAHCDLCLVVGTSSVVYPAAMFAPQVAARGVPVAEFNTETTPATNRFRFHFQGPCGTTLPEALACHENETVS
For the molecule `C[C@@H]1CCCCO[C@H](CN(C)S(=O)(=O)c2cn(C)cn2)[C@@H](C)CN([C@@H](C)CO)C(=O)c2cc(NC(=O)c3ccncc3)ccc2O1`, the inhibition was 0.794% (inactive).
Turning to `Nc1nc2c(ncn2[C@@H]2O[C@H](CNS(=O)(=O)N3CCc4ccccc4C3)[C@@H](O)[C@H]2O)c(=O)[nH]1`, the inhibition is 2.78% (inactive).
With `O=C(O)C[C@@H]1C[C@@H]2c3cc(NC(=O)Nc4ccccc4)ccc3O[C@@H]2[C@H](CO)O1`, the inhibition is -3.63% (inactive).
For `CCNC(=O)Nc1ccc2c(c1)C(=O)N(C)[C@H]1CC[C@H](CC(=O)NCC3CCCCC3)O[C@@H]1CO2`, the inhibition is 3.92% (inactive).
For `Cc1ccc(S(=O)(=O)N2C[C@@H]3CCCC[C@@H]3[C@@H](C)[C@H]2c2cn(Cc3ccccc3)c3ccc(F)cc23)cc1`, the inhibition is 26.5% (active).
On to `CC(C)CC#Cc1ccc2c(c1)O[C@H](CN(C)S(=O)(=O)c1cccc(F)c1)[C@@H](C)CN([C@@H](C)CO)S2(=O)=O`, for which the inhibition was 19.1% (active).
As to `C=C1c2c(Cl)ccc(O)c2C(O)=C2C(=O)[C@]3(O)C(O)=C(C(N)=O)C(=O)[C@@H](N(C)C)[C@@H]3[C@@H](O)C12` (some centres not stated), the inhibition was 35.9% (active).
Turning to `C[C@@H](O)C#Cc1ccc2c(c1)O[C@@H](CN(C)Cc1cccnc1)[C@@H](C)CN([C@@H](C)CO)S2(=O)=O`, the inhibition is -2.24% (inactive).
For the molecule `COCC(=O)N1[C@H](CO)[C@@H](c2ccccc2)[C@H]1CN(C)C(=O)c1ccncc1`, the inhibition was 3.21% (inactive).
Consider `CC1(C)N=C(N)NC(Nc2ccc(Cl)cc2)=N1`, for which the inhibition was 24.2% (active).
Regarding `O=C(C[C@@H]1C=C[C@@H](NC(=O)C2CCC2)[C@H](CO)O1)NCC1CC1`, the inhibition was -2.09% (inactive).
In the case of `CCS(=O)(=O)Nc1ccc2c(c1)C(=O)N(C)[C@H]1CC[C@@H](CC(=O)Nc3ccccc3)O[C@H]1CO2`, the inhibition was 2.87% (inactive).
As to `Cc1cccnc1C(NC(=O)C1CCN(Cc2ccc(Cl)c(Cl)c2)CC1)c1ccc(Cl)cc1` (configuration not stated), the inhibition is 0.115% (inactive).
With `C[C@H]1CCCCO[C@@H](CN(C)Cc2ccccc2)[C@@H](C)CN([C@@H](C)CO)C(=O)c2cc(NC(=O)Cc3ccccc3)ccc2O1`, the inhibition is 2.55% (inactive).
`C[C@@H]1CN([C@H](C)CO)S(=O)(=O)c2ccc(-c3cccc(F)c3)cc2O[C@H]1CN(C)S(=O)(=O)c1ccc(F)cc1`: the inhibition is 16.1% (active).
With `C[C@@H]1CN([C@@H](C)CO)S(=O)(=O)c2ccc(C#CCC3CCCC3)cc2O[C@H]1CN(C)Cc1ccc(C(=O)O)cc1`, the inhibition was 17.1% (active).
With `COCOCCn1cc(CN2CCS(=O)(=O)N(Cc3ccc(-c4ccccc4)cc3)C(CC(C)C)C2=O)nn1` (configuration not stated), the inhibition was -0.714% (inactive).
Consider `O=C(NC1CCCCC1)N1CC2(C1)[C@@H](c1ccccc1)[C@@H](CO)N2CC1CCOCC1`, for which the inhibition is -5.9% (inactive).
For the molecule `O=C(C[C@@H]1CC[C@@H](NS(=O)(=O)c2ccc(F)cc2)[C@H](CO)O1)NCc1ccc(Cl)c(Cl)c1`, the inhibition was -7.51% (inactive).
Turning to `O=C(C[C@H]1C=C[C@H](NC(=O)Nc2ccccc2F)[C@@H](CO)O1)NCc1ccc(Cl)cc1`, the inhibition is -6.94% (inactive).
For the molecule `CCCNC(=O)N1CC(=O)N2[C@H](CO)[C@@H](c3ccc(-c4ccc(F)cc4)cc3)[C@H]2C1`, the inhibition is 4.11% (inactive).
`COc1ccc(S(=O)(=O)Nc2ccc3c(c2)C(=O)N([C@@H](C)CO)C[C@H](C)[C@@H](CN(C)S(=O)(=O)c2ccc(C)cc2)OCCCC[C@@H](C)O3)cc1`: the inhibition was 4.83% (inactive).
For `COCC#Cc1cnc2c(c1)C(=O)N([C@H](C)CO)C[C@@H](C)[C@@H](CN(C)Cc1ccccc1F)O2`, the inhibition was 1.75% (inactive).
For the molecule `C[C@H]1CN([C@@H](C)CO)C(=O)c2cc(-c3cccnc3)cnc2O[C@@H]1CN(C)C(=O)C1CC1`, the inhibition was -5.02% (inactive).
For `COc1ccc(CN(C)C[C@H]2OCCCC[C@@H](C)Oc3ccc(NS(=O)(=O)c4ccccc4)cc3C(=O)N([C@@H](C)CO)C[C@@H]2C)cc1`, the inhibition is -2.94% (inactive).
On to `CO[C@@H]1CN(C)C(=O)c2cc(NS(=O)(=O)CC(F)(F)F)ccc2OC[C@H](C)N(Cc2ccccn2)C[C@@H]1C`, for which the inhibition is 2.12% (inactive).
On to `CCCNC(=O)C[C@H]1C[C@H]2c3cc(NC(=O)COC)ccc3O[C@H]2[C@H](CO)O1`, for which the inhibition was -2.28% (inactive).
Take `C[C@@H]1CN([C@@H](C)CO)S(=O)(=O)c2ccc(/C=C/c3ccccc3)cc2O[C@H]1CN(C)C(=O)Nc1cc(F)ccc1F`: the inhibition was -3.9% (inactive).
For the molecule `O=C(CC1CC1)Nc1ccc2c(c1)[C@@H]1C[C@@H](CC(=O)NC3CCCCC3)O[C@@H](CO)[C@@H]1O2`, the inhibition was -2.5% (inactive).
Turning to `CCCC(=O)Nc1ccc2c(c1)C(=O)N(C)C[C@H](OC)[C@@H](C)CN(C(C)=O)[C@H](C)CO2`, the inhibition is 0.113% (inactive).
The same measure for `CCNC(=O)[C@@H]1[C@@H](CO)[C@@H]2Cn3c(ccc(C4=CCCC4)c3=O)[C@H]1N2Cc1ccccc1`: -12.8% (inactive).
Turning to `CCOC(=O)N1CCN(C(=O)C[C@@H]2C[C@@]3(C(=O)OC)CC(C)(C)CC=C3N(Cc3ccco3)C2=O)CC1`, the inhibition was -1.2% (inactive).
In the case of `CCCC#Cc1ccc([C@H]2[C@@H](CO)N3CCCCN(S(=O)(=O)CC)C[C@H]23)cc1`, the inhibition was -3.78% (inactive).
The same measure for `Cc1ccc(C(=O)NCC(=O)NCc2cc(=O)n(C)c(=O)n2C)cc1`: 31.9% (active).
As to `COC(=O)C(CC#Cc1ccc2c(c1)[C@]1(C(=O)N2)[C@H](c2ccccc2OCCO)N2[C@H](c3ccccc3)[C@H](c3ccccc3)OC(=O)[C@H]2[C@@H]1C(N)=O)C(=O)OC`, the inhibition is 19.5% (active).
The same measure for `O=C(N/N=C/c1ccco1)c1ccc(NC(=O)C2CC2)cc1`: 0.297% (inactive).
As to `O=C(C[C@H]1CC[C@H](NS(=O)(=O)c2ccccc2)[C@H](CO)O1)NCc1ccncn1`, the inhibition was 6.51% (inactive).
Regarding `C[C@@H]1CN([C@@H](C)CO)S(=O)(=O)c2ccc(/C=C/c3ccccc3)cc2O[C@H]1CN(C)Cc1cccnc1`, the inhibition was 5.97% (inactive).
The same measure for `COc1cccc(S(=O)(=O)N(C)C[C@H]2Oc3cc(C#CCN(C)C)ccc3S(=O)(=O)N([C@H](C)CO)C[C@H]2C)c1`: 2.32% (inactive); for `COc1ccccc1S(=O)(=O)N1CC[C@@H]2[C@H]1c1cc(-c3ccccc3)ccc1N[C@@H]2CO`: 2.02% (inactive).
For `CCc1nnc(NS(=O)(=O)c2ccc(NC(=O)c3cccc(OC(F)(F)C(F)F)c3)cc2)s1` the value was -3.94% (inactive); for `C=CCC[C@H](Cc1ccc(F)cc1)C(=O)OC[C@H](C)NC(=O)[C@H](CC=C)CC(=O)N(CCO)Cc1ccccc1`, 16.9% (active).
In the case of `C[C@H](CO)N1C[C@H](C)[C@@H](CN(C)CC2CCOCC2)Oc2ncc(C#Cc3ccc(F)cc3)cc2C1=O`, the inhibition was -1.14% (inactive).
Turning to `C[C@@H](NC(=O)C[C@H]1C[C@@H]2c3cc(NC(=O)Nc4ccccc4F)ccc3O[C@@H]2[C@H](CO)O1)c1ccccc1`, the inhibition was 1.89% (inactive).
`CCCc1nnc(NC(=O)CCC(=O)N2CCN(S(=O)(=O)c3ccc(OC)cc3)CC2)s1`: the inhibition is 1.56% (inactive).
In the case of `C[C@@H]1CN([C@H](C)CO)C(=O)c2cc(-c3cccc(F)c3)cnc2O[C@H]1CN(C)C(=O)Nc1ccccc1F`, the inhibition is 4.47% (inactive).
For `COc1ccc2c3c([nH]c2c1)[C@H](CO)N(C(=O)c1ccccc1)CC31CN(C(=O)Nc2cccc(F)c2)C1` the value was 1.05% (inactive); for `CCCNC(=O)N(C)C[C@H]1Oc2ncc(-c3cccc(C#N)c3)cc2C(=O)N([C@@H](C)CO)C[C@H]1C`, 0.845% (inactive); for `COc1ccc(Br)cc1/C=N/Nc1ccc(S(=O)(=O)Nc2ccccc2C(=O)O)cc1[N+](=O)[O-]`, 47.2% (active).
For the molecule `CN(Cc1cccc2ncccc12)C(=O)CC1C(=O)NCCN1Cc1ccc(F)cc1` (configuration not stated), the inhibition is 7.41% (inactive).
On to `CN(c1ccccc1)S(=O)(=O)c1ccc(C(=O)NCCc2ccccc2)cc1`, for which the inhibition was -1.73% (inactive).
Take `COCC(=O)Nc1ccc2c(c1)C(=O)N(C)C[C@@H](OC)[C@H](C)CN(C(=O)c1cccnc1)[C@H](C)CO2`: the inhibition was 5.23% (inactive).

As usually defined, the inhibition is the change of the read-out against control, counted positive when it falls.
